Several values for one entry are separate records, joined by “and”; a condition that tells them apart may be missing. Identical values can stand only once. Results filed as inconclusive are left out. Activity calls are given as the source filed them. Unless noted, the call rests on the fitted dose curve; in most records, active means well fitted curve in either direction with a large enough effect (not every such curve was filed as active); inconclusive means small, poorly fitted or top-dose-only effect, or another doubt; inactive means flat fitted curve, though single readings scatter.
Key:
[1] = AP1 Signaling Pathway (AID 357); conditions: ME-180 AP-1-bla reporter, EGF-induced, beta-lactamase ratio, 5 h;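 further: ME-180 reporter cells stimulated with EGF at its EC50 level; on the % scale 0 is the no-effect control and ±100 the full control effect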
How it was run: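 Beta-lactamase reporter under AP-1 response element, ME-180 background. Stimulus: EC50 EGF. Compound exposure 5 h, 37 °C. Detection: CCF4, 2.5 h RT, 460/530 nm. Values: AC50 from titration.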

[2] = target: Cytochrome P450 1A2 (Homo sapiens) (UniProt P05177); test: p450-cyp1a2 (AID 410; calls by dose curve; further: potency means the concentration at half of the fitted maximal effect;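 on activity change, negative = inhibition: -100% = full effect of reference inhibitor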); conditions: recombinant CYP1A2, luciferin-ME demethylation, luminescence; series mostly up to 57 µM
How it was run: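 20nM CYP1A2, 100uM Luciferin-ME (=Km), 100mM KPO4; cpd 10 min RT; +NADPH regen, 60 min RT; stop/detect 20 min; luminescence. Normalized to furafylline 57 uM = full inhibition.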

[3] = NFAT Signaling Pathway (AID 444); conditions: Jurkat NFAT-bla M1, carbachol, beta-lactamase ratio, 5 h;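 further: carbachol stimulus at about its EC50 of 1 µM final; on the % scale 0 is the no-effect control and ±100 the full control effect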
How it was run: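 Read-out: CCF4 FRET ratio (460 nm/530 nm) after 1 h RT dye loading, used for %activity and AC50 from titration series. Cells: Jurkat NFAT-β-lactamase/M1 line, treated with compound plus 1 uM carbachol for 5 h, 37 °C.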

[4] = Stat Signaling Pathway (AID 446); conditions: ME-180 (cervical carcinoma) SIE beta-lactamase reporter, IL-6 stimulated, 5 h;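 further: ME-180 cervical cancer cells given 40 pM IL-6 alongside compound; SIE-controlled beta-lactamase reporter measured as 460/530 nm FRET emission ratio; on the % scale 0 is the no-effect control and ±100 the full control effect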
How it was run: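 FRET read-out (405 nm excitation, 460/530 nm emission) of a beta-lactamase reporter under a STAT-inducible element in ME-180 cervical carcinoma cells. Cells with compound receive 40 pM IL-6 for 5 h. Values are normalised to AC90 stimulation and AC90 JAK-inhibitor controls.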

[5] = target: Mitogen-activated protein kinase 10 (Mus musculus) (UniProt Q61831); test: JNK3 AlphaScreen Assay (AID 530); conditions: JNK3 lysate, c-Jun phosphorylation; series mostly up to 57.1 µM;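 further: kinase came from lysate of stimulated human HepG2 cells; signal reports phosphorylation of biotinylated GST-cJun 1-79 at Ser73 with 10 µM ATP; on the % scale 0 is the no-effect control and ±100 the full control effect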
How it was run: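 Kinase buffer: 20 mM Tris-HCl pH 7.6, 10 mM MgCl2, 1 mM DTT, 0.1 mM Na3VO4, 0.01% Tween-20; ATP 10 uM. Substrate biotin-GST-cJun(1-79), enzyme from activated HepG2 lysates. Detection by Ser73 phospho-antibody AlphaScreen.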

[6] = target: 3',5'-cyclic-AMP phosphodiesterase 4B (Homo sapiens) (UniProt Q07343); test: qHTS Assay for Inhibitors of PDE-IV (AID 607; active means well fitted activation curve with a large enough effect in the main read-out, with a control signal flat, not every such curve was filed as active; further: % of control where 0% means no effect); conditions: HEK293 ACTOne CNG channel cells, membrane potential fluorescence; series mostly up to 22.9 µM
How it was run: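 Cell-based read-out of cAMP via a modified cyclic nucleotide-gated channel and membrane potential dye (535/590 nm) in HEK293 cells expressing PDE4 endogenously. Compounds tested up to 22.9 uM final; 100 uM RO 20-1724 reference.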

[7] = qHTS Assay for Lipid Storage Modulators (AID 1519; calls by dose curve); conditions: Drosophila S3 cells, BODIPY lipid droplet/cell ratio, laser cytometry, cells loaded with oleic acid; for activity change, negative = inhibition: at 25.7 µM (top of the series)
How it was run: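 Cells seeded at 5,000 per well were treated with compounds over a concentration series and loaded with oleic acid (400 uM, as added). Lipid droplet fluorescence (488 nm excitation, 500-530 nm channel) was read by laser-scanning cytometry and normalized to 20 uM Triacsin C.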

[8] = target: Guanine nucleotide-binding protein G(i) subunit alpha-1 (Homo sapiens) (UniProt P63096); test: qHTS Assay for Inhibitors of RGS12 GoLoco Motif Activity (Green Fluorophore) (AID 879; active means well fitted curve in the direction sought with a large enough effect; an effect the other way counts as inactive or inconclusive;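 further: 0% = labeled peptide with Gαi1 and full inhibition = labeled peptide alone without protein; negative values mean loss of peptide binding seen as reduced polarization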); conditions: Galphai1/FITC-RGS12 GoLoco peptide, fluorescence polarization; series mostly up to 57.1 µM
How it was run: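 A drop in FITC polarization marked displacement of the FITC-tagged RGS12 GoLoco peptide (10 nM) from Gαi1 (50 nM). Compounds were incubated 10 min at room temperature in Tris pH 7.5 buffer containing 150 mM NaCl, 0.1 mM GDP and 0.05% NP40; unlabeled peptide titration served as control.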

[9] = target: Pyruvate kinase (Leishmania mexicana) (UniProt Q27686); test: qHTS Validation Assay for Inhibitors of Leishmania Mexicana Pyruvate Kinase (AID 945; active means well fitted curve in the direction sought with a large enough effect; an effect the other way counts as inactive or inconclusive;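 further: 0% = DMSO only neutral control wells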); conditions: purified L. mexicana pyruvate kinase, enzyme activity, E451W mutant enzyme; series mostly up to 57.5 µM
How it was run: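 Read-out: luminescence from PKLight stop/detection reagent, data normalized to DMSO. Reaction: 0.2 nM E451W LmPYK, 0.5 mM PEP, 0.1 mM ADP, pH 7.2, 1 h room temperature.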

[10] = target: Pyruvate kinase PKM (Homo sapiens) (UniProt P14618); test: qHTS Assay for Activators of Human Muscle Pyruvate Kinase (AID 954; active means well fitted curve in the direction sought with a large enough effect, not every such curve was filed as active;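 further: 0% = uninhibited enzyme and -100% = no enzyme or full thiadiazolimine inhibition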); conditions: purified human muscle pyruvate kinase, luciferase-coupled luminescence, 1 h; series mostly up to 57.5 µM
How it was run: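 ATP production by PKM2 detected via luciferase luminescence after 1 h room-temperature reaction (0.1 nM enzyme, PEP at Km 0.5 mM, ADP 0.1 mM, pH 7.2 imidazole buffer). Inhibition scaled to no-enzyme control; activation referenced to 0.3 nM enzyme wells.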

[11] = target: ATP-dependent 6-phosphofructokinase (Trypanosoma brucei brucei) (UniProt O15648); test: qHTS Assay to Find Inhibitors of T. brucei phosphofructokinase: hit validation (AID 492961; active means well fitted curve in the direction sought with a large enough effect; an effect the other way counts as inactive or inconclusive); conditions: T. brucei PFK, ADP-Glo luminescence; series mostly up to 24.3 µM
How it was run: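 Measures ADP output of PFK (1.25 nM) at 0.1 mM ATP, 0.5 mM F6P, pH 8.0 TEA buffer with 5 mM MgCl2. No-enzyme wells define full inhibition; uninhibited enzyme wells define zero.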

[12] = target: Ubiquitin carboxyl-terminal hydrolase 1 (Homo sapiens) (UniProt O94782); test: Inhibitors of USP1/UAF1: Pilot qHTS (AID 504865; active means well fitted curve in the direction sought with a large enough effect; an effect the other way counts as inactive or inconclusive; further: nearly all actives have a fitted effect of over 35% in size; further: potency means the concentration at half of the fitted maximal effect); conditions: purified USP1/UAF1, Ub-rhodamine cleavage fluorescence; series mostly up to 54.9 µM
How it was run: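 USP1/UAF1 complex at 1 nM preincubated 15 min at room temperature with compound, then Ub-Rho substrate added at 150 nM final. Fluorescence (480/540 nm) read kinetically in 50 mM HEPES pH 7.8, 0.5 mM EDTA, 1 mM TCEP, 0.1 mg/ml BSA, 0.01% Tween-20.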

[13] = target: Luciferin 4-monooxygenase (Photinus pyralis) (UniProt P08659); test: Biochemical firefly luciferase enzyme assay for NPC (AID 624030; active means well fitted curve in the direction sought with a large enough effect; an effect the other way counts as inactive or inconclusive;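 further: purified P. pyralis luciferase at 10 nM with luciferin and ATP substrate; 0% = DMSO and -100% = full luciferase inhibition by PTC124 control; nearly all actives have a fitted effect of over 70% in size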); conditions: purified P. pyralis luciferase, luminescence, 5 min; series mostly up to 58.6 µM
How it was run: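 Direct inhibition of firefly luciferase enzyme (10 nM final, 50 mM Tris Acetate) assessed by luminescence within 5 minutes. Percent activity scaled between DMSO and PTC124 positive control, with concentration-effect curves classified by fit quality and response.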

[14] = target: Glucocorticoid receptor (Homo sapiens) (UniProt P04150); test: GR-GFP Redistribution (AID 450;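 active means compounds whose dose series gives a full or clear partial fitted curve of increased nuclear translocation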; further: potency means the concentration at half of the fitted maximal effect); conditions: U2OS GR-GFP nuclear translocation, laser cytometry, 2 h
[15] = target: Glucocorticoid receptor (Homo sapiens) (UniProt P04150); test: GR-EFC Redistribution (AID 451; calls by dose curve; further: potency means the concentration at half of the fitted maximal effect); conditions: CHO-K1 GR-EFC translocation, beta-gal luminescence, 2 h
How it was run: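 Translocation of GR-ED fusion to nuclear EA restores b-gal, read by luminescence after 1 h room-temperature detection. Engineered CHO-K1 biosensor cells, 1,000/well, exposed 2 h at 37 C to titrations up to 46 uM final.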

[16] = qHTS profiling for inhibitors of Plasmodium falciparum proliferation (AID 504749; active means well fitted curve in the direction sought with a large enough effect; an effect the other way counts as inactive or inconclusive;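 further: 0% = DMSO vehicle and full inhibition = artemisinin control; nearly all actives have a fitted effect of over 60% in size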); conditions: P. falciparum in erythrocytes, SYBR Green DNA, 72 h, at 12.8 µM (top of the series)
How it was run: (§1)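 In a 72 h erythrocytic culture (37 C, humidified, 5% CO2) at 2.5% hematocrit and 0.3% starting parasitemia, compounds were tested; SYBR Green I in detergent lysis buffer stained parasite DNA overnight.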

AS120 = test: as above; conditions: P. falciparum in erythrocytes, SYBR Green DNA, 72 h; series mostly up to 28.7 µM
How it was run: as §1

CP238 = test: as above; conditions: P. falciparum in erythrocytes, SYBR Green DNA, 72 h; series mostly up to 12.8 µM
How it was run: as §1

CP265 = test: as above; conditions: P. falciparum in erythrocytes, SYBR Green DNA, 72 h; series mostly up to 12.8 µM
How it was run: as §1

FAB9 = test: as above; conditions: P. falciparum in erythrocytes, SYBR Green DNA, 72 h; series mostly up to 12.8 µM
How it was run: as §1

[17] = measured here: cell count channel max response
[18] = measured here: lipid channel max response
[19] = at 7.69 µM (top of the series) unless noted

Sequence of Ubiquitin carboxyl-terminal hydrolase 1 (Homo sapiens) (O94782 whole entry, looked up): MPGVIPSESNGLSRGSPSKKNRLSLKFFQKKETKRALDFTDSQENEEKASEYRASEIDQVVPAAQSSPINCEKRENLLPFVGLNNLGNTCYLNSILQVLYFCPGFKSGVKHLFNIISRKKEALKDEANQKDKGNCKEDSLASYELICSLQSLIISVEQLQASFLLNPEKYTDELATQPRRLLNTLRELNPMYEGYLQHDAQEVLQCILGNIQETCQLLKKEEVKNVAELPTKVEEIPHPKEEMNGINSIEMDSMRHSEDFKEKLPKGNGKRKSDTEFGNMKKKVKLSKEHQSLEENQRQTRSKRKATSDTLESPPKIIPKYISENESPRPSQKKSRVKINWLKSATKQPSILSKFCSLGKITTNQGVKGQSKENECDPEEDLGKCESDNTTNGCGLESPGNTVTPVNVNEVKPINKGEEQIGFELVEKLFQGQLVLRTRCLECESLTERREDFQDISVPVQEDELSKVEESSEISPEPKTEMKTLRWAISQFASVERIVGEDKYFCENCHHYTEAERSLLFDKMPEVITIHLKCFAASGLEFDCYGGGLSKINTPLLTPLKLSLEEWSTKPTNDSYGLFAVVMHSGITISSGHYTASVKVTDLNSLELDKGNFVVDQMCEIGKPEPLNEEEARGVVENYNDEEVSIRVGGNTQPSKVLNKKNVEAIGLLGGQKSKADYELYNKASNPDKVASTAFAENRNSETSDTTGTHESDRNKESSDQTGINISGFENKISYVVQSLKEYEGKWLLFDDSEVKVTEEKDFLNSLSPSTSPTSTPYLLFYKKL
Sequence of Luciferin 4-monooxygenase (Photinus pyralis) (P08659 whole entry, looked up): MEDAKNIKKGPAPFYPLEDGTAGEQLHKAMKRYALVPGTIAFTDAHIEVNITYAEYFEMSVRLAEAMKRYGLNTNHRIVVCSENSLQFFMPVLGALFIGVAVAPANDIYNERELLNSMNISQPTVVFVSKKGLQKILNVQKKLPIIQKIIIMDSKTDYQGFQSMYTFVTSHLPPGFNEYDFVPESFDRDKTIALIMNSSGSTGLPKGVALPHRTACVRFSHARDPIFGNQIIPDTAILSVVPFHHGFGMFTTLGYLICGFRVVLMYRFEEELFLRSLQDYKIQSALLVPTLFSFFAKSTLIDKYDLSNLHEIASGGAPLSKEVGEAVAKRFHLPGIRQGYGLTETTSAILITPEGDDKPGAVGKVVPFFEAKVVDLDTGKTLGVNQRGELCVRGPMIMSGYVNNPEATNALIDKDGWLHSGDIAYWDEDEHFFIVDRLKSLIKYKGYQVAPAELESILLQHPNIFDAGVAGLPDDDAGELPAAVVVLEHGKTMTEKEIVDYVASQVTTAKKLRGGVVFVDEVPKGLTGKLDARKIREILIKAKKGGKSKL
Sequence of Glucocorticoid receptor (Homo sapiens) (P04150 whole entry, looked up, the tested form may be a part): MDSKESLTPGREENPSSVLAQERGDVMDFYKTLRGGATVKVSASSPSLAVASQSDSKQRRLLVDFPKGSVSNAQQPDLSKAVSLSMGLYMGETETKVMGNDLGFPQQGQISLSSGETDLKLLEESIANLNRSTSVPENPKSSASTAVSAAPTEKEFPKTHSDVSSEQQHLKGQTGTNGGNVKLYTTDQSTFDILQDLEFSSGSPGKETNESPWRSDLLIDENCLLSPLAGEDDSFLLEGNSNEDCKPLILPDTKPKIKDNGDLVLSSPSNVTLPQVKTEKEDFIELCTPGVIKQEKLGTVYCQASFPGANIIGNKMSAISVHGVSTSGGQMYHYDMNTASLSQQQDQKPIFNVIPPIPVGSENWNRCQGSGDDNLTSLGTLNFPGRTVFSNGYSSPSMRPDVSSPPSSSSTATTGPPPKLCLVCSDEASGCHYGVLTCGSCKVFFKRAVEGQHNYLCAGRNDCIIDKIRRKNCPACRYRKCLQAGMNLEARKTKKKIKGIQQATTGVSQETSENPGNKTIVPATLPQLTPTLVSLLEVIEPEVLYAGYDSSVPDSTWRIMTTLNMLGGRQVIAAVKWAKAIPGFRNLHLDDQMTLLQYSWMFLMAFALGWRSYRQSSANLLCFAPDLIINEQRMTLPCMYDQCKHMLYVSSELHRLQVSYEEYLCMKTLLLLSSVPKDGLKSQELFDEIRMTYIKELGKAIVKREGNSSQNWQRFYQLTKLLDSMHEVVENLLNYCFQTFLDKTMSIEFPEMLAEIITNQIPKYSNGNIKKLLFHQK
Sequence of ATP-dependent 6-phosphofructokinase (Trypanosoma brucei brucei) (O15648 whole entry, looked up): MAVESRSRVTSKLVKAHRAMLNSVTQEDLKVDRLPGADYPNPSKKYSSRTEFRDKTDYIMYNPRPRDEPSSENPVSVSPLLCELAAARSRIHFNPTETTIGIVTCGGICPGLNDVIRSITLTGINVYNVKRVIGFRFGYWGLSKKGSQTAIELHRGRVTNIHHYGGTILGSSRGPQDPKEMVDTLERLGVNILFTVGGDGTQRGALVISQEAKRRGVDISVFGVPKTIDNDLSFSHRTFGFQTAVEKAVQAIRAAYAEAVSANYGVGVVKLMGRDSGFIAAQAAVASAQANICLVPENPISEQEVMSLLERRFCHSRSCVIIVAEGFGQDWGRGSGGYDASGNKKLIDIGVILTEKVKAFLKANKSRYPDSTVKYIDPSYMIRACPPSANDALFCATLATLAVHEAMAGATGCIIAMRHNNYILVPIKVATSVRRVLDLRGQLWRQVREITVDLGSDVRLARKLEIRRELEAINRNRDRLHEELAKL
Sequence of 3',5'-cyclic-AMP phosphodiesterase 4B (Homo sapiens) (Q07343 whole entry, looked up): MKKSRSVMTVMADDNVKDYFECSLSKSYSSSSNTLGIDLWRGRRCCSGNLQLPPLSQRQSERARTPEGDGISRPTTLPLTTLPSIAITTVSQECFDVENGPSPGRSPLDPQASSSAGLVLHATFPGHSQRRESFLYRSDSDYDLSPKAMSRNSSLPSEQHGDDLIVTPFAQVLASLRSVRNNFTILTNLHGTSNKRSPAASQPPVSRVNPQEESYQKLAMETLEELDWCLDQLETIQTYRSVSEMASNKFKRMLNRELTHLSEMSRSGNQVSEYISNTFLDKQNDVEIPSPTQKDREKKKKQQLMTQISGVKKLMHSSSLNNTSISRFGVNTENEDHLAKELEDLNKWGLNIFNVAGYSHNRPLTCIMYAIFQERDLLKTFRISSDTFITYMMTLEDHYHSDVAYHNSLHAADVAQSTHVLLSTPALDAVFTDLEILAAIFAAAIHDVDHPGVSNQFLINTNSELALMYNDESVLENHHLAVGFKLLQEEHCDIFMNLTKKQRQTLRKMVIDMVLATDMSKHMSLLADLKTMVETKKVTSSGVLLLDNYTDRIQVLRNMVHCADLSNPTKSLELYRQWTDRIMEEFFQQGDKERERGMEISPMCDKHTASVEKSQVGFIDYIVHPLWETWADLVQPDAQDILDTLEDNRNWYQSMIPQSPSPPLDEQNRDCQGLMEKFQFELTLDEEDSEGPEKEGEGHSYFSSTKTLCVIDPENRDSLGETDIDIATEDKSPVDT
Sequence of Cytochrome P450 1A2 (Homo sapiens) (P05177 whole entry, looked up): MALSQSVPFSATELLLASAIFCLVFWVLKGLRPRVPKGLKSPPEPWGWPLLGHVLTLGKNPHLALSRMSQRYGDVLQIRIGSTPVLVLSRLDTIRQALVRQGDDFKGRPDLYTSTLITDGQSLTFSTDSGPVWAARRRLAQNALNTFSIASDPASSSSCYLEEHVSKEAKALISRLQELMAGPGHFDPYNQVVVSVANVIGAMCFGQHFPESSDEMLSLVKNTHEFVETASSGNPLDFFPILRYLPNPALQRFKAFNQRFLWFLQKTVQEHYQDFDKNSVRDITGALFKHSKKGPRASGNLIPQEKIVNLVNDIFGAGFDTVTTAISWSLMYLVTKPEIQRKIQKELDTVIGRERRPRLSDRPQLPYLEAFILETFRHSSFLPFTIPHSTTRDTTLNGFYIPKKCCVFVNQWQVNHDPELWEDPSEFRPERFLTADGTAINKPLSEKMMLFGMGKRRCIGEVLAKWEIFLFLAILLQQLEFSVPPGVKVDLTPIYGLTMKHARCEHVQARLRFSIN
Sequence of Pyruvate kinase (Leishmania mexicana) (Q27686 2-499 E452W): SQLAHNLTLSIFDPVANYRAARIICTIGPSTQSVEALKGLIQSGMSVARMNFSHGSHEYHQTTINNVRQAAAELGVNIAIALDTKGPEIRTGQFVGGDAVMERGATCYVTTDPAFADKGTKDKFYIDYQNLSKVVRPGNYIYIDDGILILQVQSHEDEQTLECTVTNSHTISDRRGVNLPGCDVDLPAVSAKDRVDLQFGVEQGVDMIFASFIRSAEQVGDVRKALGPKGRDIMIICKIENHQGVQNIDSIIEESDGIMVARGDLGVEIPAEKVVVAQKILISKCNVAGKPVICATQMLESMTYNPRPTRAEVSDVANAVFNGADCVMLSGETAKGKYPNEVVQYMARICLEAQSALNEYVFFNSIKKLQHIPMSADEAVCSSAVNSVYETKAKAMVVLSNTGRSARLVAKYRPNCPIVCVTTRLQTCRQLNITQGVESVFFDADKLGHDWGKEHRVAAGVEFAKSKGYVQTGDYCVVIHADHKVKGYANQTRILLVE
Sequence of Guanine nucleotide-binding protein G(i) subunit alpha-1 (Homo sapiens) (P63096 whole entry, looked up): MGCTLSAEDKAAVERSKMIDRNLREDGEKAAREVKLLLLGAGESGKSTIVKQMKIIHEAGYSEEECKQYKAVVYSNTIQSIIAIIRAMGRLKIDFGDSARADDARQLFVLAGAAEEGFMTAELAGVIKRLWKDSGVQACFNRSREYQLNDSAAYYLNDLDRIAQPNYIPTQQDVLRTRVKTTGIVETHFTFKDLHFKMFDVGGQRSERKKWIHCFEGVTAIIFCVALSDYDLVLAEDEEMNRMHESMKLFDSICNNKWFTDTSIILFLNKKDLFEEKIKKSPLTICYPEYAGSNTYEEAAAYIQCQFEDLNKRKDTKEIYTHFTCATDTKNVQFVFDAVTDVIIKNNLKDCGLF

CN(Cc1cnc2nc(N)nc(N)c2n1)c1ccc(C(=O)N[C@H](CCC(=O)O)C(=O)O)cc1
activity change, negative = inhibition ([1]; at 17.2 µM (top of the series)): 13.9% (inactive) | activity change, negative = inhibition ([1]; at 38 µM (top of the series)): 2.91% (inactive) and 5.9% (inactive) | Potency [2]: inactive | activity change, negative = inhibition ([3]; at 17.2 µM (top of the series)): -38.1% (inactive) | activity change, negative = inhibition ([3]; at 38 µM (top of the series)): -4.84% (inactive) and 12.6% (inactive) | activity, negative = inhibition ([4]; at 17.2 µM (top of the series)): 8.48% (inactive) | activity, negative = inhibition ([4]; at 38 µM (top of the series)): -1.61% (inactive) and 15.7% (inactive) | Potency [5]: inactive | Potency [6]: inactive | activity change, negative = inhibition [7]: 0.922% (inactive) | max response [7, 17]: -1.52% | max response [7, 18]: -2.14%

C[C@@H](C(=O)O)c1cccc(C(=O)c2ccccc2)c1
activity change, negative = inhibition ([1]; at 17.2 µM (top of the series)): 5.98% (inactive) | activity change, negative = inhibition ([1]; at 38 µM (top of the series)): 9.29% (inactive) | activity change, negative = inhibition ([3]; at 17.2 µM (top of the series)): 5.64% (inactive) | activity change, negative = inhibition ([3]; at 38 µM (top of the series)): 19.5% (inactive) | activity, negative = inhibition ([4]; at 17.2 µM (top of the series)): 6.92% (inactive) | activity, negative = inhibition ([4]; at 38 µM (top of the series)): 4.82% (inactive) | Potency [5]: inactive | Potency [6]: inactive | Potency [8]: inactive | outcome [9]: inactive | outcome [10]: inactive | activity change, negative = inhibition [7]: -0.218% (inactive) | max response [7, 17]: 11.1% | max response [7, 18]: 10.1% | outcome [11]: inactive | Potency [12]: inactive | outcome [13]: inactive

CCC[C@H]1C(=O)N2C(N(C)C)=Nc3ccc(C)cc3N2C1=O
activity change, negative = inhibition [1, 19]: 1.43% [at 17.2 µM] (inactive) | Potency [2]: 1.58 µM (active) | activity change, negative = inhibition [3, 19]: -21% [at 17.2 µM] (inactive) | activity, negative = inhibition [4, 19]: -9.03% [at 17.2 µM] (inactive) | Potency [14]: > 20.6 µM (inactive) | Potency [15]: > 20.6 µM (inactive) | Potency [5]: inactive | Potency [6]: inactive | activity change, negative = inhibition [7]: -3.21% (inactive) | max response [7, 17]: -10.8% | max response [7, 18]: -12% | outcome [11]: inactive | Potency [12]: inactive | outcome [13]: inactive | activity, negative = inhibition ([16]; parasite line A): 12.2% (inactive) | activity, negative = inhibition ([16]; parasite line B): -0.686% (inactive) | Potency (AS120): inactive | Potency (CP238): inactive | Potency (CP265): inactive | Potency (FAB9): inactive

CN(C)[C@H]1C(=O)C(C(=O)NCN2CCCC2)=C(O)[C@]2(O)C(=O)C3=C(O)c4c(O)cccc4[C@@](C)(O)[C@H]3C[C@@H]12
activity change, negative = inhibition [1, 19]: 4.94% [at 17.2 µM] (inactive) | Potency [2]: inactive | activity change, negative = inhibition [3, 19]: -7.08% [at 17.2 µM] (inactive) | activity, negative = inhibition [4, 19]: 7.95% [at 17.2 µM] (inactive) | Potency [14]: > 20.6 µM (inactive) | Potency [15]: > 20.6 µM (inactive) | Potency [5]: inactive | Potency [6]: inactive | activity change, negative = inhibition [7]: -2.08% (inactive) | max response [7, 17]: -14% | max response [7, 18]: -16.5% | outcome [11]: inactive | Potency [12]: 28.2 µM (active) | outcome [13]: inactive | activity, negative = inhibition ([16]; parasite line A): -2.6% (inactive) | activity, negative = inhibition ([16]; parasite line B): 2.5% (inactive) | Potency (AS120): inactive | Potency (CP238): inactive | Potency (CP265): inactive | Potency (FAB9): inactive

CN(C)CC[C@@H](c1ccccc1)c1ccccn1
activity change, negative = inhibition ([1]; at 17.2 µM (top of the series)): 4.02% (inactive) | activity change, negative = inhibition ([1]; at 38 µM (top of the series)): 8.55% (inactive) | Potency [2]: inactive | activity, negative = inhibition ([4]; at 17.2 µM (top of the series)): 8.97% (inactive) | activity, negative = inhibition ([4]; at 38 µM (top of the series)): 22.6% (inactive) | Potency [14]: > 46 µM (inactive) and > 20.6 µM (inactive) | Potency [15]: > 46 µM (inactive) and > 20.6 µM (inactive) | Potency [5]: inactive | Potency [6]: inactive | Potency [8]: inactive | outcome [9]: inactive | outcome [10]: inactive | activity change, negative = inhibition [7]: 1.47% (inactive) | max response [7, 17]: 1.01% | max response [7, 18]: 2.03% | Potency [12]: inactive

From PubChem BioAssay (NCATS)
